Inconclusive results are not listed. Unmarked numbers belong to inactive results. Activity calls are given as the source filed them. Calls follow the shape of the dose curve; as a rule, active = well fitted cell-killing curve with a large enough effect; inconclusive = small, poorly fitted or top-dose-only effect, or effect the other way; inactive = no such curve, though single readings can be large or run the other way.
Legend:
[1] = Quantitative High-Throughput drug screen in 47 multiple myeloma cell lines against the NCATS MIPE library collection: MM1R_ATCC cell viability assay (AID 1918981); also: nearly all actives have a fitted effect of over 35% in size
Method in brief: (§1)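 Readout: median RLU from CellTiter-Glo after 5 min at room temperature. Preceding step was 48 h drug treatment of 500 cells/well at 37 °C, 5% CO2, with DMSO-only and media-only control wells.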

[2] = Quantitative High-Throughput drug screen in 47 multiple myeloma cell lines against the NCATS MIPE library collection: KMS28PE_JCRB cell viability assay (AID 1918983); also: nearly all actives have a fitted effect of over 35% in size
Method in brief: as §1

[3] = Quantitative High-Throughput drug screen in 47 multiple myeloma cell lines against the NCATS MIPE library collection: U266_ATCC cell viability assay (AID 1919864); also: nearly all actives have a fitted effect of over 35% in size;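 as to viability (% of DMSO control): 0% = media-only wells without cells and 100% = DMSO-only wells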
Method in brief: as §1

[4] = Quantitative High-Throughput drug screen in 47 multiple myeloma cell lines against the NCATS MIPE library collection: XG6_PLB cell viability assay (AID 1919865); also: nearly all actives have a fitted effect of over 40% in size;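 as to viability (% of control): 100% = DMSO-only wells and 0% = media-only wells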
Method in brief: as §1

[5] = Quantitative High-Throughput drug screen in 47 multiple myeloma cell lines against the NCATS MIPE library collection: PE2_PLB cell viability assay (AID 1919869); also: nearly all actives have a fitted effect of over 35% in size;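 as to viability (% of control): 100% = DMSO-only wells and 0% = cell-free media-only wells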
Method in brief: as §1

[6] = Quantitative High-Throughput drug screen in 47 multiple myeloma cell lines against the NCATS MIPE library collection: PCM6_Riken cell viability assay (AID 1919870); also: nearly all actives have a fitted effect of over 30% in size;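 as to viability (% of control): 100% = DMSO-only wells and 0% = media-only wells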
Method in brief: as §1

[7] = Quantitative High-Throughput drug screen in 47 multiple myeloma cell lines against the NCATS MIPE library collection: KMS11_JCRBsus cell viability assay (AID 1919873); also: nearly all actives have a fitted effect of over 50% in size;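 as to viability (% of control): 100% = DMSO-only wells and 0% = media-only wells without cells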
Method in brief: as §1

[8] = Quantitative High-Throughput drug screen in 47 multiple myeloma cell lines against the NCATS MIPE library collection: L363_DSMZ cell viability assay (AID 1918984); conditions: L363 myeloma viability, CellTiter-Glo ATP luminescence, 48 h; viability (% of control): at 45.8 µM (top of the series); also: nearly all actives have a fitted effect of over 40% in size
Method in brief: as §1

[9] = Quantitative High-Throughput drug screen in 47 multiple myeloma cell lines against the NCATS MIPE library collection: KMS34_JCRB cell viability assay (AID 1918985); also: nearly all actives have a fitted effect of over 40% in size
Method in brief: as §1

[10] = Quantitative High-Throughput drug screen in 47 multiple myeloma cell lines against the NCATS MIPE library collection: OCIMY7_PLB cell viability assay (AID 1918987); conditions: OCI-MY7 myeloma viability, CellTiter-Glo ATP, 48 h; viability (% of DMSO): at 45.8 µM (top of the series); also: nearly all actives have a fitted effect of over 65% in size
Method in brief: as §1

[11] = Quantitative High-Throughput drug screen in 47 multiple myeloma cell lines against the NCATS MIPE library collection: OCIMY5_PLB cell viability assay (AID 1918988); also: nearly all actives have a fitted effect of over 65% in size
Method in brief: as §1

[12] = Quantitative High-Throughput drug screen in 47 multiple myeloma cell lines against the NCATS MIPE library collection: OPM1_PLB cell viability assay (AID 1918989); also: nearly all actives have a fitted effect of over 40% in size;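 as to viability (% of control): 100% = DMSO-only wells and 0% = media-only wells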
Method in brief: as §1

[13] = Quantitative High-Throughput drug screen in 47 multiple myeloma cell lines against the NCATS MIPE library collection: SKMM1_PLB cell viability assay (AID 1919863); conditions: SKMM1 myeloma viability, CellTiter-Glo ATP, 48 h; viability: active compounds read low; also: nearly all actives have a fitted effect of over 35% in size
Method in brief: as §1

[14] = Quantitative High-Throughput drug screen in 47 multiple myeloma cell lines against the NCATS MIPE library collection: XG1_PLB cell viability assay (AID 1919866); also: nearly all actives have a fitted effect of over 35% in size
Method in brief: as §1

[15] = Quantitative High-Throughput drug screen in 47 multiple myeloma cell lines against the NCATS MIPE library collection: VP6_DJ cell viability assay (AID 1919867); also: nearly all actives have a fitted effect of over 40% in size;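 as to viability (% of DMSO): 100% = DMSO-only wells and 0% = wells with media alone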
Method in brief: as §1

[16] = Quantitative High-Throughput drug screen in 47 multiple myeloma cell lines against the NCATS MIPE library collection: RPMI8226_ATCC cell viability assay (AID 1919871); also: nearly all actives have a fitted effect of over 30% in size
Method in brief: as §1

[17] = Quantitative High-Throughput drug screen in 47 multiple myeloma cell lines against the NCATS MIPE library collection: OPM2_DSMZ cell viability assay (AID 1919872); also: nearly all actives have a fitted effect of over 30% in size
Method in brief: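 Inhibition of cell viability is measured here. Each line was plated at 500 cells per well, treated with MIPE 4.0 drugs, kept 48 hours at 37C, then assayed for ATP content by CellTiter-Glo luminescence.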

[18] = Quantitative High-Throughput drug screen in 47 multiple myeloma cell lines against the NCATS MIPE library collection: KMS28BM_JCRB cell viability assay (AID 1919874); also: nearly all actives have a fitted effect of over 35% in size
Method in brief: as §1

[19] = Quantitative High-Throughput drug screen in 47 multiple myeloma cell lines against the NCATS MIPE library collection: UTMC2_PLB cell viability assay (AID 1919868); conditions: CellTiter-Glo ATP luminescence, 48 h; viability (% of DMSO control): at 45.8 µM (top of the series); also: nearly all actives have a fitted effect of over 55% in size;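 as to viability (% of DMSO control): 100% = DMSO-only wells and 0% = media-only wells without cells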
Method in brief: as §1
Potency is read from the fitted curve at half-maximal effect.

Cc1ccc2c(c1)c1c(n2CCc2ccc(C)nc2)CCN(C)C1
Potency [1]: inactive
Potency [2]: inactive
Potency [3]: inactive
Potency [4]: 16.6 µM (active)
Potency [5]: inactive
Potency [6]: inactive
Potency [7]: inactive

O=c1[nH]nc(OCCCc2ccc(Cl)cc2)c(NCc2cccnc2)c1Br
Potency [1]: 16.6 µM (active)
Potency [8]: 3.72 µM (active)
Potency [9]: 20.9 µM (active)
Potency [10]: 7.43 µM (active)
Potency [11]: 18.7 µM (active)
Potency [12]: 4.69 µM (active)
Potency [13]: 18.7 µM (active)
Potency [3]: 7.43 µM (active)
Potency [4]: 2.96 µM (active)
Potency [14]: 9.35 µM (active)
Potency [15]: 9.35 µM (active)
Potency [5]: 9.35 µM (active)
Potency [6]: 4.69 µM (active)
Potency [16]: 20.9 µM (active)
Potency [17]: 23.5 µM (active)
Potency [7]: 5.26 µM (active)
Potency [18]: 20.9 µM (active)

CC(C)CN(C[C@H](O)[C@H](Cc1ccccc1)NC(=O)O[C@H]1CCOC1)S(=O)(=O)c1ccc(N)cc1
Potency [1]: 16.6 µM (active)
Potency [9]: inactive
Potency [11]: 2.96 µM (active)
Potency [12]: 26.4 µM (active)
viability [13]: 121%
Potency [14]: 20.9 µM (active)
Potency [15]: 20.9 µM (active)
Potency [6]: 13.2 µM (active)
Potency [16]: inactive
Potency [17]: 18.7 µM (active)

C[C@H]1O[C@@H](n2cc(F)c(=O)[nH]c2=O)[C@H](O)[C@H]1O
Potency [1]: 14.8 µM (active)
Potency [2]: inactive
Potency [12]: 11.8 µM (active)
Potency [4]: inactive
Potency [14]: 8.33 µM (active)
Potency [15]: 0.59 µM (active)
Potency [5]: 1.87 µM (active)
Potency [6]: 8.33 µM (active)
Potency [17]: inactive
Potency [7]: 7.43 µM (active)

Cc1cn([C@@H]2C[C@@H](O)[C@H](CO)O2)c(=O)[nH]c1=O
Potency [1]: inactive
Potency [8]: inactive
Potency [11]: inactive
Potency [12]: inactive
Potency [4]: inactive
Potency [14]: inactive
Potency [15]: inactive
Potency [19]: inactive
Potency [5]: inactive
Potency [6]: inactive
Potency [17]: inactive
Potency [7]: inactive
Potency [18]: inactive

Nc1[nH]nc2nnc(-c3c(-c4ccccc4)nn4ccccc34)cc12
Potency [1]: 23.5 µM (active)
Potency [8]: 2.64 µM (active)
Potency [10]: 0.209 µM (active)
Potency [11]: 20.9 µM (active)
Potency [12]: 5.26 µM (active)
Potency [3]: 5.26 µM (active)
Potency [14]: 6.62 µM (active)
Potency [15]: 1.66 µM (active)
Potency [19]: 4.18 µM (active)
Potency [5]: 9.35 µM (active)
Potency [6]: 7.43 µM (active)
Potency [16]: inactive
Potency [17]: inactive
Potency [7]: 0.235 µM (active)
Potency [18]: 0.166 µM (active)

CC(C)Oc1cc(Nc2nc(N[C@@H](C)c3ccc(F)cn3)ncc2Cl)[nH]n1
Potency [1]: 26.4 µM (active)
Potency [8]: 23.5 µM (active)
Potency [10]: 4.18 µM (active)
Potency [11]: 26.4 µM (active)
Potency [12]: 3.72 µM (active)
Potency [4]: 7.43 µM (active)
Potency [14]: 14.8 µM (active)
Potency [15]: 7.43 µM (active)
Potency [19]: 8.33 µM (active)
Potency [5]: 6.62 µM (active)
Potency [6]: 7.43 µM (active)
Potency [16]: inactive
Potency [17]: 16.6 µM (active)

NC(=O)c1nnn(Cc2cc(Cl)c(C(=O)c3ccc(Cl)cc3)c(Cl)c2)c1N
Potency [1]: 18.7 µM (active)
Potency [8]: inactive
Potency [11]: 26.4 µM (active)
Potency [12]: 16.6 µM (active)
Potency [3]: 16.6 µM (active)
Potency [4]: 18.7 µM (active)
Potency [14]: 20.9 µM (active)
Potency [15]: 20.9 µM (active)
Potency [5]: 23.5 µM (active)
Potency [16]: 14.8 µM (active)
Potency [7]: 16.6 µM (active)

Cc1cccc(Nc2nc(N[C@@H]3CCCC[C@H]3N)ncc2C(N)=O)c1
Potency [1]: 26.4 µM (active)
Potency [8]: 16.6 µM (active)
Potency [10]: 6.62 µM (active)
Potency [12]: 16.6 µM (active)
Potency [13]: 23.5 µM (active)
Potency [14]: 9.35 µM (active)
Potency [15]: 5.26 µM (active)
Potency [19]: 9.35 µM (active)
Potency [5]: 18.7 µM (active)
Potency [6]: 7.43 µM (active)
Potency [7]: 26.4 µM (active)

COc1ccc(CCC(=O)Nc2nc3ccc(Cl)cc3s2)cc1OC
Potency [1]: inactive
Potency [2]: inactive
Potency [12]: inactive
Potency [3]: 16.6 µM (active)
Potency [4]: 23.5 µM (active)
Potency [14]: 16.6 µM (active)
Potency [5]: 23.5 µM (active)
Potency [17]: inactive
Potency [7]: 11.8 µM (active)

CN(C)c1ccccc1CN1CCCN(Cc2ccccc2N(C)C)C1c1ccncc1
Potency [1]: 18.7 µM (active)
Potency [2]: 23.5 µM (active)
Potency [11]: 20.9 µM (active)
Potency [12]: 20.9 µM (active)
Potency [13]: 20.9 µM (active)
Potency [15]: 18.7 µM (active)
Potency [5]: 18.7 µM (active)
Potency [18]: inactive
